SMILES strings stand for the structures. In all, about 360,000 compounds went through this assay and about 2,400 (0.67%) were called active. The sample holds actives, similar compounds and a random draw of the others, so the mix is not that of the screen. Values without a mark were called inactive. Cut-off read from the data, not from the text of the source: active = enhancement above about 30%; inactive = the rest.

Here are results for 26 compounds from PubChem BioAssay AID493056 (National Center for Advancing Translational Sciences (NCATS), 2011).

For the assay, the target named is Thyrotropin-releasing hormone receptor (Homo sapiens) (UniProt P34981). Nature of the assay: qHTS for Small Molecule Agonists and Allosteric Enhancers of Human TRH Receptor: Primary Screen for Enhancers. Note: 0% is about no effect. Conditions: TRHR cells, fluo-8 calcium fluorescence, EC20 TRH enhancement; at 2 µM; active compounds read high. An outline of the steps: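 TRHR-expressing cells loaded with fluo-8 calcium dye were read kinetically (ex 480/em 530) during compound addition, then stimulated with an EC20 of TRH (10 nM final). Enhancement of the Gq-mediated intracellular calcium response was scored.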
Sequence of Thyrotropin-releasing hormone receptor (Homo sapiens) (P34981 whole entry, looked up): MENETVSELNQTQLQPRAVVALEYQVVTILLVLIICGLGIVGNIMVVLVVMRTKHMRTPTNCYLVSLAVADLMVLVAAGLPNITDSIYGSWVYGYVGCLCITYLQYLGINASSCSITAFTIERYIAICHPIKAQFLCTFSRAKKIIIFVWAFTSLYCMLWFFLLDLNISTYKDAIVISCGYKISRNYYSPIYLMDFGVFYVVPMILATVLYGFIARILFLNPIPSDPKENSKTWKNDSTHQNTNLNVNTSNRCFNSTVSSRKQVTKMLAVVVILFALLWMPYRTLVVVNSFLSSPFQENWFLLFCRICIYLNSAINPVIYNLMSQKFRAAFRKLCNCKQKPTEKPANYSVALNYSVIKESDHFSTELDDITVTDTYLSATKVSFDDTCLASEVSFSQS
For the compound `COc1ccc(-n2nc(C(=O)NCCc3ccc(Cl)cc3)c3c4ccccc4n(C)c3c2=O)cc1Cl`, the enhancement is -3.1%.

For the compound `COc1cccc(-n2cc(C(=O)NCc3cccc(Cl)c3)c3ccccc3c2=O)c1`, the enhancement is -3.45%.

`CCOc1ccc(-c2cc3nc(C4CCN(C(=O)OC(C)(C)C)CC4)c(C(=O)Nc4cccc(CC)c4)cn3n2)cc1`: the enhancement is 12.9%.

Consider `Cc1ccc(S(=O)(=O)c2nnn3c2nc(N2CCN(c4ccccc4F)CC2)c2cc(Cl)ccc23)cc1C`, for which the enhancement is 15.1%.

As to `CC(C)(C)c1ccc(OCC(=O)N2CCC(c3nc4ccccc4s3)CC2)cc1`, the enhancement was -1.99%.

As for `O=C(NCCS(=O)(=O)N1CCN(c2ccc(F)cc2)CC1)c1ccccc1Br`, the enhancement is 1.15%.

`O=C(CC1SC(N2CCCC2)=NC1=O)Nc1ccc(C(=O)NCCc2ccc(F)cc2)cc1` (stereo unspecified): the enhancement was 33.4% (active).

Consider `CCOc1ccc(N(CC)C(=O)c2noc3c2COc2ccc(C)cc2-3)cc1`, for which the enhancement is -7.18%.

With `CC(=O)c1cc(NC(=O)c2ccccc2)c(=O)oc1/C=C/N(C)C`, the enhancement is 31.6% (active).

Regarding `CCOCCCNC(=O)c1c(NC(=O)c2nc(SC)ncc2Cl)sc2c1CCCC2`, the enhancement was 6.4%.

For the compound `N#CN1CCC(NS(=O)(=O)c2cccc(F)c2)C1` (stereo unspecified), the enhancement was -3.49%.

`COc1ccc(-c2noc(CCC(=O)N(C)c3ccccc3C)n2)cc1`: the enhancement was 6.52%.

As for `COc1ccc(N(C(=O)CNC(=O)c2ccco2)C(C(=O)NCC2CCCO2)c2ccccc2)cc1Cl` (stereo unspecified), the enhancement is -16.4%.

For `COc1ccc2c(c1)C=C(C(=O)NCc1cc(Br)ccc1OC)CO2`, the enhancement was -3.71%.

For the compound `Cc1ccc2oc3c(c(=O)c2c1)C(c1ccc([N+](=O)[O-])cc1)N(CCCN1CCOCC1)C3=O` (stereo unspecified), the enhancement was -0.734%.

As to `O=[S+]([O-])(c1ccc(OC(F)(F)F)cc1)N1CCN([S+](=O)([O-])c2ccc3c(c2)OCCO3)CC1`, the enhancement was -5.08%.

Regarding `COc1cccc(N2CC(NC(=O)/C=C\c3ccccc3)CC2=O)c1` (stereo unspecified), the enhancement was 5.73%.

On to `Cc1ccc(C)c(CN2C(=O)c3ccccc3S(=O)c3ccc(C(=O)N4CCOCC4)cc32)c1` (stereo unspecified), for which the enhancement is 30.5% (active).

Turning to `COn1c(-c2ccc(Cl)cc2Cl)nc2ncccc21`, the enhancement was 31.3% (active).

Regarding `CCCc1cc(=O)[nH]c(SCC(=O)c2c(N)n(CC(C)C)c(=O)n(C)c2=O)n1`, the enhancement is 38.3% (active).

As for `CN(C(=O)CSc1nnc(NC(=O)Nc2ccccc2)s1)c1ccccc1`, the enhancement was -6.25%.

As to `Cc1ccc(-c2cn(S(=O)(=O)c3cccc([N+](=O)[O-])c3)nc2N)cc1`, the enhancement was 43.3% (active).

As for `O=C(CC12CC3CC(CC(C3)C1)C2)NCc1ccco1`, the enhancement is -4.28%.

For `CSc1ccc(S(=O)(=O)N2CCC(C(=O)NCc3ccncc3)CC2)cc1`, the enhancement was 0.598%.

For `CCN1CCC(N(Cc2ccc(F)cc2)C(=O)Nc2cc(C)ccc2C)CC1`, the enhancement is 10%.

As for `C=CCO/N=C/C1=C(O)C(C(=O)OC)C(C)(C)CC1=O` (stereo unspecified), the enhancement was -2.52%.
